# Source: PubChem BioAssay (NCI)
# This is part of a sample that, as a whole, favours compounds with a hit. Of some 83,000 tested, about 20% had one in any assay.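 Each cell line was grown in a 96-well plate and treated with one concentration of compound for 48 hours. Values below 10 were considered active.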 Activity calls are given as the source filed them.
# Tested on: MDA-MB-435 melanoma
# Test: NCI-60 one-dose screen, 48 h (100 = growth as untreated, 0 = no growth, -100 = all killed)
# Conditions: 10 µM
row,Structure (SMILES),growth
1,COc1ccc(-c2cc(-c3cc(C(=O)c4ccc(Br)cc4)n4ccc(C)cc34)nc(N)c2C#N)cc1,92.7% (inactive)
2,CC1(C)[C@@H](NCO)CC[C@]2(C)[C@H]3C(=O)C=C4[C@@H]5C[C@](C)(CO)CC[C@]5(C)CC[C@@]4(C)[C@]3(C)CC[C@@H]12,59.9% (inactive)
3,CO[C@@H]1CSS[C@H]1Cn1nc(-c2ccc(Oc3ccccc3)cc2)c2c(N)ncnc21,17.3% (inactive)
4,CC(=O)Nc1ccc(-c2cn(-c3cccc(C(=O)Nc4ccc(F)c(C(F)(F)F)c4)c3)nn2)cn1,59.7% (inactive)
5,CC1(c2ccccc2)NC(=O)N(CC(=O)Nc2ccc(C(=O)/C=C/c3ccccc3)cc2)C1=O (stereo unspecified),-23% (active)
6,CN(C(=O)c1ccc(C(C)(C)C)cc1)c1sc2c(c1C#N)CCC(=O)C2,14.7% (inactive)
7,Nc1nc(-c2ccccc2)cs1,67.9% (inactive)
8,CN1C(=O)N(C)C2SC(N/N=C/c3cccs3)=NC21 (stereo unspecified),-37.6% (active)
9,O=C(CSc1nnc(-c2c[nH]c3ccccc23)n1-c1ccccc1)c1ccccc1,87.2% (inactive)
10,Nc1nc2c(F)c(F)c(F)c(F)c2s1,101% (inactive)
11,CC1=C(c2cc(-c3ccc(Cl)cc3)c(C#N)c(N)n2)C(c2ccccc2)NC(=S)N1 (stereo unspecified),25.3% (inactive)
12,Cc1noc2c(Cc3ccc([N+](=O)[O-])cc3)nn(CC(=O)N/N=C/c3ccc(Cl)cc3)c(=O)c12,76.3% (inactive)
13,CN1CCN(Cc2ccc(C(=O)Nc3cccc(Nc4ccc5cc(O)ccc5n4)c3)cc2C(F)(F)F)CC1,-85.5% (active)
14,CN1CCN(c2ccc(C(=O)/C=C/c3ccc(OC(F)F)cc3)cc2)CC1,-37.3% (active)
15,CN1CCN(Cc2ccc(NC(=O)c3cncc(C#Cc4cnc5ccc(N[C@H]6CCOC6)nn45)c3)cc2C(F)(F)F)CC1,-79.6% (active)
16,C/C(=N\NC(N)=S)c1ccc(Nc2nc(SC(C)C)nc(-c3ccccc3)c2C#N)cc1,82.6% (inactive)
17,COc1ccc2[nH]c(=O)c(CSc3ccc(Nc4nccc(-c5ccc(Cl)cc5)n4)cc3)cc2c1,111% (inactive)
18,CCOc1ccc(/C=N/NC(=O)Cn2nc(Cc3ccc([N+](=O)[O-])cc3)c3onc(C)c3c2=O)cc1,49.7% (inactive)
19,Brc1ccc(/C=C/c2n(Cc3ccc4ccccc4c3)c3ccccc3[n+]2Cc2ccc3ccccc3c2)cc1,-94% (active)
20,COc1ccc(C2N(c3ccc(Br)cc3)N=C(C(C)=O)N2[C@H]2[C@H](OC(C)=O)O[C@H](COC(C)=O)[C@@H](OC(C)=O)[C@@H]2OC(C)=O)cc1 (stereo partly specified),83.7% (inactive)
21,CCN1CCN(c2ccc(NC(=O)Nc3ccc(-c4cc(C(=O)NC(C)C)c5ncccc5n4)cc3)cc2C(F)(F)F)CC1,-92.9% (active)
22,COc1ccc(OC)c(/C=N/NC(=O)c2ccc3nc(-c4ccc(Cl)cc4)[nH]c3c2)c1,85.7% (inactive)
23,Cc1ccc(-c2cc(-c3cc4ccccc4nc3Cl)[nH]c(=O)n2)cc1,19.1% (inactive)
24,CN1C(=O)N(C)C2SC(N/N=C/c3ccccc3)=NC21 (stereo unspecified),-13.7% (active)

# Tested on: SW-620 colon
# Test: as above
# Conditions: 10 µM
row,Structure (SMILES),growth
1,CCN1CCN(Cc2ccc(C(=O)Nc3cccc(-c4cn(-c5ccc6oc(=O)ccc6c5)nn4)c3)cc2C(F)(F)F)CC1,-100% (active)
2,COc1cc2oc(-c3cccc(C(=O)Nc4ccc(Cl)cc4)c3)cc(=O)c2c(OCCNC(=O)CNC(=O)OC(C)(C)C)c1OC,110% (inactive)
3,O=C(NO)c1ccc(CN2CCN(c3nc(-c4ccccc4)c4ccccc4n3)CC2)cc1,15.6% (inactive)
4,COC[C@@H](CC(C)C)N=C1NC(=O)/C(=C/c2ccc3ncsc3c2)N1,5.92% (active)
5,O=C(/C=C/Nc1ccc(F)cc1F)c1ccc2c(c1)Nc1ccccc1S2,55.1% (inactive)
6,COc1ccc(-c2cc(C(=O)N=Nc3c(O)[nH]c4ccc(F)cc34)c3ccccc3n2)cc1,41.1% (inactive)
7,COc1cc(C2CC(c3ccccc3)=Nc3c(N)nc(N)nc3N2)ccc1Oc1nc(Nc2ccc(F)cc2)nc(N(C)C)n1 (stereo unspecified),44.6% (inactive)
8,COc1ccc(-c2cc(C(=O)N=Nc3c(O)[nH]c4ccccc34)c3ccccc3n2)cc1,-30.2% (active)
9,Cc1ccc(CSc2nc(Cl)c(C#N)c(-c3ccc(F)cc3)n2)cc1,62.8% (inactive)
10,O=C(Nc1ccc(I)cc1)Nc1nc2ccc([N+](=O)[O-])cc2s1,-80.4% (active)
11,O=C(Nc1nc2ccccc2s1)c1ccc(Br)cc1,95% (inactive)
12,O=c1oc2ccccc2cc1-c1csc(N=Nc2c(O)[nH]c3ccc(Br)cc23)n1,104% (inactive)
13,COc1cccc(-c2ccc(/C=N/NC(=O)c3[nH]c4ccc(Br)cc4c3-c3ccccc3)o2)c1,24.6% (inactive)
14,COc1ccc(-c2cc(-c3cc(C(=O)c4ccc(Br)cc4)n4ccc(C)cc34)nc(N)c2C#N)cc1,92.3% (inactive)
15,CC1(C)[C@@H](NCO)CC[C@]2(C)[C@H]3C(=O)C=C4[C@@H]5C[C@](C)(CO)CC[C@]5(C)CC[C@@]4(C)[C@]3(C)CC[C@@H]12,35.2% (inactive)
16,CO[C@@H]1CSS[C@H]1Cn1nc(-c2ccc(Oc3ccccc3)cc2)c2c(N)ncnc21,96.7% (inactive)
17,CC(=O)Nc1ccc(-c2cn(-c3cccc(C(=O)Nc4ccc(F)c(C(F)(F)F)c4)c3)nn2)cn1,-8.11% (active)
18,CC1(c2ccccc2)NC(=O)N(CC(=O)Nc2ccc(C(=O)/C=C/c3ccccc3)cc2)C1=O (stereo unspecified),32.4% (inactive)
19,CN(C(=O)c1ccc(C(C)(C)C)cc1)c1sc2c(c1C#N)CCC(=O)C2,-42.3% (active)

row,Structure (SMILES),growth
1,Nc1nc(-c2ccccc2)cs1,70.5% (inactive)
2,CN1C(=O)N(C)C2SC(N/N=C/c3cccs3)=NC21 (stereo unspecified),15.4% (inactive)
3,O=C(CSc1nnc(-c2c[nH]c3ccccc23)n1-c1ccccc1)c1ccccc1,76.1% (inactive)
4,Nc1nc2c(F)c(F)c(F)c(F)c2s1,106% (inactive)
5,CC1=C(c2cc(-c3ccc(Cl)cc3)c(C#N)c(N)n2)C(c2ccccc2)NC(=S)N1 (stereo unspecified),45.7% (inactive)
6,Cc1noc2c(Cc3ccc([N+](=O)[O-])cc3)nn(CC(=O)N/N=C/c3ccc(Cl)cc3)c(=O)c12,68.2% (inactive)
7,CN1CCN(Cc2ccc(C(=O)Nc3cccc(Nc4ccc5cc(O)ccc5n4)c3)cc2C(F)(F)F)CC1,-83.1% (active)
8,CN1CCN(c2ccc(C(=O)/C=C/c3ccc(OC(F)F)cc3)cc2)CC1,-32.8% (active)
9,CN1CCN(Cc2ccc(NC(=O)c3cncc(C#Cc4cnc5ccc(N[C@H]6CCOC6)nn45)c3)cc2C(F)(F)F)CC1,-69.8% (active)
10,C/C(=N\NC(N)=S)c1ccc(Nc2nc(SC(C)C)nc(-c3ccccc3)c2C#N)cc1,85.8% (inactive)
11,COc1ccc2[nH]c(=O)c(CSc3ccc(Nc4nccc(-c5ccc(Cl)cc5)n4)cc3)cc2c1,105% (inactive)
12,CCOc1ccc(/C=N/NC(=O)Cn2nc(Cc3ccc([N+](=O)[O-])cc3)c3onc(C)c3c2=O)cc1,15.2% (inactive)
13,Brc1ccc(/C=C/c2n(Cc3ccc4ccccc4c3)c3ccccc3[n+]2Cc2ccc3ccccc3c2)cc1,-73.9% (active)
14,COc1ccc(C2N(c3ccc(Br)cc3)N=C(C(C)=O)N2[C@H]2[C@H](OC(C)=O)O[C@H](COC(C)=O)[C@@H](OC(C)=O)[C@@H]2OC(C)=O)cc1 (stereo partly specified),82.5% (inactive)
15,CCN1CCN(c2ccc(NC(=O)Nc3ccc(-c4cc(C(=O)NC(C)C)c5ncccc5n4)cc3)cc2C(F)(F)F)CC1,-69.8% (active)
16,COc1ccc(OC)c(/C=N/NC(=O)c2ccc3nc(-c4ccc(Cl)cc4)[nH]c3c2)c1,92% (inactive)
17,Cc1ccc(-c2cc(-c3cc4ccccc4nc3Cl)[nH]c(=O)n2)cc1,-46.3% (active)
18,CN1C(=O)N(C)C2SC(N/N=C/c3ccccc3)=NC21 (stereo unspecified),38.3% (inactive)
